Experimental data from PubChem BioAssay (NCI).
The panel holds about 79,000 compounds, 15% with a hit somewhere; the sample as a whole holds those more often. A number with no mark means an inactive call. Activity calls are given as the source filed them. Cut-off read from the data, not from the text of the source: active = growth inhibition above about 70%; inactive = the rest.

Key:
[1] = NCI Yeast Anticancer Drug Screen. Data for the rad50 strain (AID 155);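 note: 0% = growth of vehicle-only cultures of the same strain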; conditions: S. cerevisiae rad50 strain growth inhibition, hits give high values
Summary of the method: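 Cells are treated with compound, grown, and their growth is then scored against vehicle-only cultures of the same repair-deficient yeast strain.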

[2] = NCI Yeast Anticancer Drug Screen. Data for the mec2-1 strain (AID 157); conditions: S. cerevisiae mec2-1 strain, hits give high values
Summary of the method: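 mec2-1 yeast strain, carrying an alteration in DNA damage repair or cell cycle control, was exposed to compounds; growth inhibition was measured relative to vehicle-treated controls.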

[3] = NCI Yeast Anticancer Drug Screen. Data for the sgs1 mgt1 strain (AID 161);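 note: 0% = growth of cultures given vehicle only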; conditions: S. cerevisiae sgs1 mgt1 strain, hits give high values
Summary of the method: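 Compounds are added to genetically altered yeast, and growth is compared with cultures given vehicle alone to give percent inhibition.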

[4] = NCI Yeast Anticancer Drug Screen. Data for the cln2 rad14 strain (AID 165);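 note: 0% = growth equal to vehicle treated cultures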; conditions: S. cerevisiae cln2 rad14 strain, hits give high values
Summary of the method: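 Yeast carrying cln2 and rad14 alterations (cell cycle control and DNA damage repair) were exposed to compounds. Growth inhibition was measured against vehicle-treated controls.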

[5] = NCI Yeast Anticancer Drug Screen. Data for the bub3 strain (AID 167); conditions: S. cerevisiae bub3 mutant strain, hits give high values
Summary of the method: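 Part of a panel of yeast mutants defective in DNA damage repair or cell cycle regulation. Each strain is grown with compound, and inhibition is calculated relative to solvent-treated cultures.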

[6] = NCI Yeast Anticancer Drug Screen. Data for the mlh1 rad18 strain (AID 175); conditions: S. cerevisiae mlh1 rad18 strain growth inhibition, hits give high values
Summary of the method: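 Growth inhibition of the yeast strain was measured after compound exposure and expressed relative to vehicle-treated controls. The strain carries defined defects in DNA damage repair.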

[7] = at 5.0 µM (retest, dose inferred, filed as 0.5)
[8] = at 50.0 µM (retest, dose inferred, filed as 5.0)

Structure (SMILES) | growth inhibition [1, 7] | growth inhibition [1, 8] | growth inhibition ([1]; at 50.0 µM) | growth inhibition [2, 7] | growth inhibition [2, 8] | growth inhibition ([2]; at 50.0 µM) | growth inhibition [3, 7] | growth inhibition [3, 8] | growth inhibition ([3]; at 50.0 µM) | growth inhibition [4, 7] | growth inhibition [4, 8] | growth inhibition ([4]; at 50.0 µM) | growth inhibition [5, 7] | growth inhibition [5, 8] | growth inhibition ([5]; at 50.0 µM) | growth inhibition [6, 7] | growth inhibition [6, 8] | growth inhibition ([6]; at 50.0 µM)
CSc1cc(C(=O)O)nc(N)n1 | 4% | -4% | -5.65% | 6% | 0% | 5% | 5% | -1% | -21.6% | 8% | -1% | 28.1% | 3% | -4% | -17.1% | 4% | -4% | -12.3%
O=C1C=CC(=O)C(Sc2ccccc2)=C1 | -3% | 98% (active) | 96.8% (active) | 7% | 99% (active) | 98.9% (active) | -4% | 98% (active) | 89.5% (active) | -14% | 93% (active) | 93.3% (active) | -10% | 99% (active) | 94.1% (active) | 24% | 98% (active) | 95.3% (active)
N=C(N)c1ccc(Nc2ccc(-c3cc4ccc(C(=N)N)cc4[nH]3)cc2)cc1 | 99% (active) | 98% (active) | 98.5% (active) | 99% (active) | 99% (active) | 98.8% (active) | 99% (active) | 99% (active) | 98.8% (active) | 99% (active) | 98% (active) | 98.3% (active) | 99% (active) | 98% (active) | 99% (active) | 99% (active) | 98% (active) | 98.5% (active)
FC(F)(F)c1nc(S)cc(=S)[nH]1 | 1% | 13% | -21.2% | 4% | 17% | 24.9% | 7% | 26% | -5.45% | -2% | 22% | 54% | -2% | 31% | 58.3% | -4% | 10% | -30%
CCOC(=O)C(C(=O)OCC)C(=O)c1ccccc1C(=O)c1ccccc1 | -12% | 44% | 60.8% | -17% | 23% | 34% | -9% | 55% | 56.9% | -2% | 2% | 14.8% | -3% | 32% | 51.5% | 1% | 59% | 80.6% (active)
